This is a sample that favours compounds with a hit; in the whole collection about 4.3% have one here.
SMARCA2 act – SMARCA2 (BRM) function activators, primary screen, cell-based, luminescence, high throughput; MG213 cells, MMTV-luciferase reporter, dexamethasone, overnight; activation, % at 9.1 µM; 370,000 compounds, 1% hits; AID 652017, 2013; in the data active = activation above about 7.8%;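 note: 0% = vehicle wells and 100% = reference activator wells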
FGF22 binding – binders of human FGF22 protein, primary screen, FGF22 synaptogenesis inhibitor project, biophysical, thermal shift, single point. activity (Tm shift, normalised), % at 9.99 µM. Fibroblast growth factor 22 (Homo sapiens), Q9HCT0. 340,000 compounds, 1.5% hits. AID 651658, 2012. recombinant FGF22 thermal shift, SYPRO orange fluorescence; percent of sucrose octasulfate shift, DMSO zero;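 active = mean Tm shift, scaled 0 neutral to 100 positive control, at about 1.3% or above, every replicate too, limit read from the data; inconclusive = no clear call, values can overlap the other calls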
Target sequence (Q9HCT0 whole entry, looked up): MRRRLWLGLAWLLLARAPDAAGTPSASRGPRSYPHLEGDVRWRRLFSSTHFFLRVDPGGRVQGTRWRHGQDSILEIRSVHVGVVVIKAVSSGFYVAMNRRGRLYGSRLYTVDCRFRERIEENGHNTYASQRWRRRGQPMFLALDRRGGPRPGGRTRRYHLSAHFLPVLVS
esBAF inh – Bmi1 luciferase reporter increase in mESCs, primary screen, esBAF inhibitor project, mouse ES cells, Bmi1 luciferase knock-in, single point; 24 h; 100% = twice the neutral-well signal; reporter increase, % at 12.5 µM; 350,000 compounds, 2% hits; in the data active = activation above about 40%; inconclusive = no clear call, values can overlap the other calls;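 note: 0% = median of the plate's neutral control wells and 100% = double that signal; a rise in the Bmi1 reporter signal indicates esBAF inhibition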
Wnt act – Wnt/beta-catenin pathway activators, primary screen, cell-based, plate reader, single point. Wnt/beta-catenin reporter cell assay, activator. activation, % at 9.35 µM. 300,000 compounds, 1.2% hits; in the data active = activation above about 30%, passing the limit was not always enough; inconclusive = no clear call, values can overlap the other calls;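 note: 0% = neutral control wells and 100% = positive control wells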
MITF TRPM1 HTS – activators of MITF-driven TRPM1 promoter reporter, primary screen, cell-based, SK-MEL-5, luciferase, single point; SK-MEL-5 TRPM1-promoter luciferase, 24 h; % of positive control, neutral wells = 0; 300,000 compounds, 0.75% hits; activation, % at 12.5 µM; AID 588334, 2011;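 active = mean activation of at least 80% with every replicate also reaching 80%; inconclusive = mean reaches 80% but some replicate falls short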;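 note: 0% = neutral control wells and 100% = parthenolide positive control wells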
MLL AF4-AF9 inh – inhibitors of AF4 peptide binding to AF9, primary screen, biochemical, AlphaScreen, biotin-AF4 peptide, FLAG-AF9, single point | inhibition, % at 10 µM | 350,000 compounds, 0.47% hits | Protein AF-9 (Homo sapiens), P42568;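 active = every replicate reaching a set inhibition limit, whatever the replicate mean, cut at about 25% in these data; inconclusive = mean inhibition reaches that limit but some replicates miss it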;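 note: 0% = plate neutral control median and 100% = total signal loss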
Active calls of the source: *; ? = inconclusive; . = no result shown.

SMILES | SMARCA2 act | FGF22 binding | esBAF inh | Wnt act | MITF TRPM1 HTS | MLL AF4-AF9 inh
Cc1ccc(S(=O)(=O)Nc2ccc3c(c2)C(=O)N([C@H](C)CO)C[C@@H](C)[C@@H](CN(C)C(=O)NC(C)C)OCCCC[C@@H](C)O3)cc1 | . | 0 | -8 | . | . | -8
O=C(Nc1ccc(F)cc1)C(Sc1nnc2ccccn12)c1ccccc1 (stereo unspecified) | -1 | 0 | . | -2 | -8 | 49*
C[C@@H]1CN([C@@H](C)CO)C(=O)Cc2cc(NC(=O)Nc3ccc(C(F)(F)F)cc3)ccc2O[C@H]1CN(C)Cc1ccc2c(c1)OCO2 | . | 3.7* | 1 | . | . | 0
Cc1csc(=S)n1-c1ccccc1 | -1 | . | -2 | . | 6 | .
COc1cc(NC(=O)c2ccccc2)ccc1NC(=O)c1cc2ccccc2o1 | 1 | 0 | 0 | 7 | 8 | -7
CCCc1cc(C(=O)NC2CCCC2)no1 | 2 | 0 | 30 | 19 | 50 | 8
NCCCn1c(C(=O)c2ccc(Cl)cc2)c2ccc([N+](=O)[O-])cc2[n+]1[O-] | 6 | 1 | -7 | 8 | -24 | 12
COc1cccc(-c2ccc3nccn3c2)c1 | -1 | 0 | 49* | -3 | . | -2
CCCc1cn(CC[C@@H]2CC[C@@H](NC(=O)C3CCC3)[C@H](CO)O2)nn1 | . | 0 | -4 | . | . | -2
CCCCNC(=O)NCC1CCN(Cc2ccc(OC)cc2)CC1 | 6 | . | . | . | . | .
COC(=O)C1C2OC(C(Br)C2Br)C1C(=O)OC (stereo unspecified) | 4 | 44* | . | -6 | . | -3
COCCNC(=O)C(=O)Nc1cccc(Br)c1 | 4 | 0 | 57* | 5 | 54 | -7
COc1ccc(C2NN=C(c3ccc(C)cc3)S2)cc1OC (stereo unspecified) | 3 | 0 | . | 41* | 57 | 0
O=[N+]([O-])c1ccccc1N/N=C\c1ccccc1Cl | 3 | . | 62* | . | 41 | .
COc1cccc(C(=O)NC2CC3CCCC(C2)N3CC(=O)Nc2ccccc2C(F)(F)F)c1 (stereo unspecified) | -7 | 0 | 8 | 0 | -22 | 1
O=c1[nH]c(CSc2ccccn2)nc2ccccc12 | 5 | 0 | . | 31* | 59 | 1
Cc1noc(C)c1S(=O)(=O)Nc1ccc2c(c1)CC(=O)N([C@H](C)CO)C[C@H](C)[C@@H](CN(C)CC1CCCCC1)O2 | . | 0 | 5 | . | . | 6
CN(C)c1ccc2c(c1)[C@@H]1C[C@@H](CC(=O)NCCN3CCCCC3)O[C@H](CO)[C@@H]1O2 | . | -1 | -4 | . | . | 17
O=C(Nc1ccc2c(c1)CCCN2C(=O)c1ccccc1)c1ccccc1 | 3 | 0 | 46* | -2 | 34 | -3
CCc1ccc(NS(=O)(=O)c2ccc3c(c2)oc(=O)n3C)cc1 | -2 | 0 | 6 | -1 | -5 | 35*
CC1=C(C(=O)N(C)C)CC(CC(=O)NC2CCCC2)C(=O)N1CCC1=CCCCC1 (stereo unspecified) | -2 | 0 | 49* | 8 | . | -15
COc1ccccc1Cn1c(/C=C/c2ccccc2)nc2ccccc21 | 3 | . | . | 38* | 39 | .
COC(=O)c1ccc(COC(=O)c2ccc(N(C)C)cc2)cc1 | -1 | . | -8 | . | 32 | .
Cc1ccc(S(=O)(=O)N2CCC(C(=O)Nc3nnc(-c4ccco4)s3)CC2)cc1 | 2 | 0 | -5 | 0 | -5 | 3
CS(=O)(=O)Nc1cccc(NC(=O)c2cccc3c(-c4ccc(F)c(F)c4)coc23)c1 | 0 | 0 | 52* | -1 | . | -1
CC(=O)c1cnc2c(-c3ccc(Cl)cc3)cnn2c1C | -4 | . | 75* | . | 73 | .
COC(=O)[C@]1(C)N[C@H](CN(C)C(C)=O)[C@@H]2C(=O)N(Cc3ccccc3)C(=O)[C@@H]21 | -2 | 44* | -1 | -1 | 4 | -12
COC(=O)c1ccc(NC(=O)CSc2nc(=O)cc(N)n2-c2ccccc2)cc1 | 1 | 0 | -2 | 2 | 6 | -11
CCCN1CCN(C(=O)Cn2c(=O)oc3cc(S(=O)(=O)NCc4ccccc4)ccc32)CC1 | 1 | 0 | -3 | -2 | 5 | 7
Cc1ccc(/C=c2\sc3n(c2=O)CN(c2ccc(Br)cc2)CN=3)o1 | -1 | . | 0 | 3 | 3 | .
